Measurements as given in publication PMC7862700, “An all-to-all approach to the identification of sequence-specific readers for epigenetic DNA modifications on cytosine”.

Tests used:
Test in all cases: DAPPL (digital affinity profiling via proximity ligation, sequencing); 10 mM Tris-HCl pH 7.5, 50 mM NaCl, 1 mM DTT, 4% glycerol, room temperature, 30 min; GST-TFs on glutathione beads, 16-mer random dsDNA library, 0.1% formaldehyde crosslink after washing; high values mean tight binding
FLI1 = target: T1, FLI1 (Homo sapiens, UniProt Q01543 1-452); settings: protein: recombinant; tags: N-terminal GST; dsDNA, one strand shown
T1 sequence: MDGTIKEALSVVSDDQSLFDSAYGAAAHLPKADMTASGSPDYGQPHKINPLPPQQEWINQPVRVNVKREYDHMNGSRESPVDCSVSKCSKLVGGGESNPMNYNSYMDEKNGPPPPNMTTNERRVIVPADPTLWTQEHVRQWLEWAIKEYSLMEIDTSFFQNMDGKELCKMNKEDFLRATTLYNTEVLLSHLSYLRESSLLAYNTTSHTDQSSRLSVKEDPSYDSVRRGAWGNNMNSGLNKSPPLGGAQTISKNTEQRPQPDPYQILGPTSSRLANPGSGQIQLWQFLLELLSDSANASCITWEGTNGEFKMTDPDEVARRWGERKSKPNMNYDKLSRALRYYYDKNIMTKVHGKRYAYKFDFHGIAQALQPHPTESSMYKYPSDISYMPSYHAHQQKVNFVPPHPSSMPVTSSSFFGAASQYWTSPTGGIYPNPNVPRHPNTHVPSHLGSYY
In short: (§1)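 Beads coated with glutathione captured GST-fused human transcription factors that had been expressed in yeast, and the factors were then given DNA barcodes and pooled with a tag-only sample. The pools were incubated with 200 nmole of a random double-stranded 16-mer DNA library in Tris/NaCl/DTT/glycerol buffer for 30 min at room temperature, washed, crosslinked with 0.1% formaldehyde and proximity-ligated with BsaI/T4 ligase at 37 °C for 1 h. PCR amplification and Illumina NextSeq500 sequencing came last. Binding signal is each hexamer's read frequency for a factor divided by its frequency for the tag-only sample.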

ELK1 = target: T2, ELK1 (Homo sapiens, UniProt P19419 1-428); settings: protein: recombinant; tags: N-terminal GST; dsDNA, one strand shown
T2 sequence: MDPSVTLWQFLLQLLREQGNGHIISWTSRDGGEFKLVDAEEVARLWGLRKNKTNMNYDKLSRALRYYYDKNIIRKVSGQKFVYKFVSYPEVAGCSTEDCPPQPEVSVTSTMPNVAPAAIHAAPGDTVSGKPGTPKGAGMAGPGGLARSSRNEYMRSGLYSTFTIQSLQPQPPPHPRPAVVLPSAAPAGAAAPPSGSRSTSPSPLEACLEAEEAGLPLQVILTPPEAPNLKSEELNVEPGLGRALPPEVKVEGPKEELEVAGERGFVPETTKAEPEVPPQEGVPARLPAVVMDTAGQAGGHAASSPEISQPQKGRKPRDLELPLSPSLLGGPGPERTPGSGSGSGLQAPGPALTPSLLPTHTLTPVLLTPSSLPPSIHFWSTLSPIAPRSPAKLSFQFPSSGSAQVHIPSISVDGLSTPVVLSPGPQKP
In short: as §1

GABPA = target: T3, GABPA (Homo sapiens, UniProt Q06546 1-454); settings: protein: recombinant; tags: N-terminal GST; dsDNA, one strand shown
T3 sequence: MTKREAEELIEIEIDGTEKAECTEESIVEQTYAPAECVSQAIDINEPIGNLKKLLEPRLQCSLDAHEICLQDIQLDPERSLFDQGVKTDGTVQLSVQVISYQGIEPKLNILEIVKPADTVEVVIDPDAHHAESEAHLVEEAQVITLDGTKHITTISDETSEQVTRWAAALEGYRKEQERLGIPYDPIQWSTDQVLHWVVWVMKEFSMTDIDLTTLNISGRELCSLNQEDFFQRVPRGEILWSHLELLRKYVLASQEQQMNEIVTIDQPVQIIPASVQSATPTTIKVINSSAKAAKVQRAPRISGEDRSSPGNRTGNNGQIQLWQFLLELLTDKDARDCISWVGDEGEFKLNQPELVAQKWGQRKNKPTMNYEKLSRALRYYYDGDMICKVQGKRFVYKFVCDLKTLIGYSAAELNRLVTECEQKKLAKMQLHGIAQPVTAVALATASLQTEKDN
In short: as §1

ERG = target: T4, ERG (Homo sapiens, UniProt P11308 1-479); settings: protein: recombinant; tags: N-terminal GST; dsDNA, one strand shown
T4 sequence: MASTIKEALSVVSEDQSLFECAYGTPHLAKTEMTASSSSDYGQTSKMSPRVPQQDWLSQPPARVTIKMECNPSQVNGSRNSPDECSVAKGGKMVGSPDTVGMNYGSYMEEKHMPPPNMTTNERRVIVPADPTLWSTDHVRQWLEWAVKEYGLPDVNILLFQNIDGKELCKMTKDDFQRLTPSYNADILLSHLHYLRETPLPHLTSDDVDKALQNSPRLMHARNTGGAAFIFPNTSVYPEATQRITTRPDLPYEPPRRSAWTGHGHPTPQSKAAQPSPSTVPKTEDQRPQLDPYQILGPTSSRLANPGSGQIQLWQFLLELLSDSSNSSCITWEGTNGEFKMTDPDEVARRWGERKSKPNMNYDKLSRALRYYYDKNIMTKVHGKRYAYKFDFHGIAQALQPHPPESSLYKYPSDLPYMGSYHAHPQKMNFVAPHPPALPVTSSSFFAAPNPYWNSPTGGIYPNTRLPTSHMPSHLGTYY
In short: as §1

ELF1 = ELF1 (Homo sapiens, UniProt P32519 1-619); settings: protein: recombinant; tags: N-terminal GST; dsDNA, one strand shown
Sequence of ELF1 (P32519 whole entry): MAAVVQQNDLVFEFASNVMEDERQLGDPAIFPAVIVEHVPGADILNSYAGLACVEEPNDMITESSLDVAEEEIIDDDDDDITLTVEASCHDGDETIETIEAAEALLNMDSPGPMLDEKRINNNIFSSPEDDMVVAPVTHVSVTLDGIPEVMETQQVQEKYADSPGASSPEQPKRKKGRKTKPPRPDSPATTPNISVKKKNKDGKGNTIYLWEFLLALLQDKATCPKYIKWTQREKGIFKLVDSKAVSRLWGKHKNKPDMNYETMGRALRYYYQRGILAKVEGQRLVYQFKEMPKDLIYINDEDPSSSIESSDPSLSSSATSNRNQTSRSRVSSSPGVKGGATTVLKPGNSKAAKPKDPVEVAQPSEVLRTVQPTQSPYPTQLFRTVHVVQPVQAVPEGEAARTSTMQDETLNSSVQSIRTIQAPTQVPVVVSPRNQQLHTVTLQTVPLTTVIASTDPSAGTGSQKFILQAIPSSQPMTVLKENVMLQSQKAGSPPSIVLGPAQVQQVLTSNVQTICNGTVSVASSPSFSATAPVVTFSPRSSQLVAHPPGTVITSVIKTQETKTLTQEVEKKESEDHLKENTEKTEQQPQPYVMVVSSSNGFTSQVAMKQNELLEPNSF
In short: as §1

EHF = target: T5, EHF (Homo sapiens, UniProt Q9NZC4 1-300); settings: protein: recombinant; tags: N-terminal GST; dsDNA, one strand shown
T5 sequence: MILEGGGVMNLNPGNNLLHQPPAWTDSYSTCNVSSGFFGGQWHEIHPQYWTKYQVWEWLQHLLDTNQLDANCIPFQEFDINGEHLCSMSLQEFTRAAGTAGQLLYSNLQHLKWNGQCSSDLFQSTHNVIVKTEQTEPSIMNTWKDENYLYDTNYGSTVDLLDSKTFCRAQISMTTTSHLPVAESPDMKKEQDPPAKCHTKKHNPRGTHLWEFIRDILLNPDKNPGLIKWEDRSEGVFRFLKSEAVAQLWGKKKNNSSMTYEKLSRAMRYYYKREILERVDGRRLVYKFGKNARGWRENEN
In short: as §1

SPI1 = SPI1 (Homo sapiens, UniProt P17947 1-270); settings: protein: recombinant; tags: N-terminal GST; dsDNA, one strand shown
In short: as §1

SPIB = SPIB (Homo sapiens, UniProt Q01892 1-262); settings: protein: recombinant; tags: N-terminal GST; dsDNA, one strand shown
Sequence of SPIB (Q01892 whole entry): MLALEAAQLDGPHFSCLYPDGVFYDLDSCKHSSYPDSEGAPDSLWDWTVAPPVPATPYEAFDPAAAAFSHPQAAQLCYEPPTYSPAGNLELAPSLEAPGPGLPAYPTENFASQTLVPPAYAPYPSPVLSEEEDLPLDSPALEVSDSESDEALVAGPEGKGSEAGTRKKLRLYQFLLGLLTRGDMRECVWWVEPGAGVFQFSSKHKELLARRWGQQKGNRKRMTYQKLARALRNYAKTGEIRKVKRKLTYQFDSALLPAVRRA
In short: as §1

ELK3 = target: T6, ELK3 (Homo sapiens, UniProt P41970 1-407); settings: protein: recombinant; tags: N-terminal GST; dsDNA, one strand shown
T6 sequence: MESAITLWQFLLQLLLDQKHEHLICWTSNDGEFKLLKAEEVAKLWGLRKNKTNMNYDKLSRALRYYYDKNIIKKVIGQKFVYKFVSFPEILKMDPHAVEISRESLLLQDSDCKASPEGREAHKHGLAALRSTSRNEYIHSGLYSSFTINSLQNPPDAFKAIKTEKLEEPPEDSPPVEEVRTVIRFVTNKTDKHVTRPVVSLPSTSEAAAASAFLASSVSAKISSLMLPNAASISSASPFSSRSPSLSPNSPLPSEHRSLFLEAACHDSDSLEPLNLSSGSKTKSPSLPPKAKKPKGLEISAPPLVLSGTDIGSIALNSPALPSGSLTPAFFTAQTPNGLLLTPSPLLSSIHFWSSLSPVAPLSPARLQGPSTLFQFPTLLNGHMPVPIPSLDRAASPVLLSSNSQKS
In short: as §1

FEV = target: T7, FEV (Homo sapiens, UniProt Q99581 1-238); settings: protein: recombinant; tags: N-terminal GST; dsDNA, one strand shown
T7 sequence: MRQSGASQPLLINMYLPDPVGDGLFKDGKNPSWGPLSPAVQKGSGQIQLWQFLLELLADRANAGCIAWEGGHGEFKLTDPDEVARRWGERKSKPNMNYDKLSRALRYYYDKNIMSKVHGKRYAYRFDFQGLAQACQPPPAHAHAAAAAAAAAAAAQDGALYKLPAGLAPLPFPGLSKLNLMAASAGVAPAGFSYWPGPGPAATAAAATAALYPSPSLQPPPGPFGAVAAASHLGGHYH
In short: as §1

ETV5 = ETV5 (Homo sapiens, UniProt P41161 1-510); settings: protein: recombinant; tags: N-terminal GST; dsDNA, one strand shown
Sequence of ETV5 (P41161 whole entry): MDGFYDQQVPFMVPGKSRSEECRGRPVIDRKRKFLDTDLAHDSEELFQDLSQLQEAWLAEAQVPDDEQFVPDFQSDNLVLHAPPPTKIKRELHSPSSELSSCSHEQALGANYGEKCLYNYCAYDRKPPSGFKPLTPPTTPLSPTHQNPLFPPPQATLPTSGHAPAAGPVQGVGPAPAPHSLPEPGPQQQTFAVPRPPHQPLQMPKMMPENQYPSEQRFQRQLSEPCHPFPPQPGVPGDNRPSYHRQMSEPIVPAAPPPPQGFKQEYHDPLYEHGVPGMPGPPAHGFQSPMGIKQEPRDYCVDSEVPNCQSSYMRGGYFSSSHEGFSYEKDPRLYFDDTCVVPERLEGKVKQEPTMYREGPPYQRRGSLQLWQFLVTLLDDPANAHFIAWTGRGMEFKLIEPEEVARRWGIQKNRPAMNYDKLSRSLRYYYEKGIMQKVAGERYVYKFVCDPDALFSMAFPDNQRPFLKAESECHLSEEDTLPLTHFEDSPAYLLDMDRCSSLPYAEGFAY
In short: as §1

HSF1 = HSF1 (Homo sapiens, UniProt Q00613 1-529); settings: protein: recombinant; tags: N-terminal GST; chain copies: 3; dsDNA, one strand shown
Sequence of HSF1 (Q00613 whole entry): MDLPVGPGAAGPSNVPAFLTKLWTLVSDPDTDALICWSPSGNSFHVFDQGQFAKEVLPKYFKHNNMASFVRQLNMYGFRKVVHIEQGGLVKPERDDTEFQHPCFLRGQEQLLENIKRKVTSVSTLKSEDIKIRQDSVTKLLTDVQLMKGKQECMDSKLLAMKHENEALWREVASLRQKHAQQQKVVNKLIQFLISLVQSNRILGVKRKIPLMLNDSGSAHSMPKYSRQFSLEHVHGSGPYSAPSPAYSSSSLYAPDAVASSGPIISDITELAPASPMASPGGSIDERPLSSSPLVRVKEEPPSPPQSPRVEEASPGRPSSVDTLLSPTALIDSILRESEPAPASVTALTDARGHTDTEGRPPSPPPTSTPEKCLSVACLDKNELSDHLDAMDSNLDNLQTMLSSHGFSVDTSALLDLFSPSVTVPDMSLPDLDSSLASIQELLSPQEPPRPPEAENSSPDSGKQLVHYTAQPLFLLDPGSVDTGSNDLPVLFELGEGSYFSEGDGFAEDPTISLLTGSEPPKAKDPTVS
In short: as §1

SPIC = target: T8, SPIC (Homo sapiens, UniProt Q8N5J4 1-248); settings: protein: recombinant; tags: N-terminal GST; dsDNA, one strand shown
T8 sequence: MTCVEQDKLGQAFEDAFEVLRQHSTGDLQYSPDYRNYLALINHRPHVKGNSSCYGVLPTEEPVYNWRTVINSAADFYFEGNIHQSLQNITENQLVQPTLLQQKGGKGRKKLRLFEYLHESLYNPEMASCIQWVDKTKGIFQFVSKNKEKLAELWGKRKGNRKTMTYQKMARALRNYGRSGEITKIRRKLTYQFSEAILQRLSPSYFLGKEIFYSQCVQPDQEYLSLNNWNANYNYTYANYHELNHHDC
In short: as §1

ELF4 = ELF4 (Homo sapiens, UniProt Q99607 1-663); settings: protein: recombinant; tags: N-terminal GST; dsDNA, one strand shown
Sequence of ELF4 (Q99607 whole entry): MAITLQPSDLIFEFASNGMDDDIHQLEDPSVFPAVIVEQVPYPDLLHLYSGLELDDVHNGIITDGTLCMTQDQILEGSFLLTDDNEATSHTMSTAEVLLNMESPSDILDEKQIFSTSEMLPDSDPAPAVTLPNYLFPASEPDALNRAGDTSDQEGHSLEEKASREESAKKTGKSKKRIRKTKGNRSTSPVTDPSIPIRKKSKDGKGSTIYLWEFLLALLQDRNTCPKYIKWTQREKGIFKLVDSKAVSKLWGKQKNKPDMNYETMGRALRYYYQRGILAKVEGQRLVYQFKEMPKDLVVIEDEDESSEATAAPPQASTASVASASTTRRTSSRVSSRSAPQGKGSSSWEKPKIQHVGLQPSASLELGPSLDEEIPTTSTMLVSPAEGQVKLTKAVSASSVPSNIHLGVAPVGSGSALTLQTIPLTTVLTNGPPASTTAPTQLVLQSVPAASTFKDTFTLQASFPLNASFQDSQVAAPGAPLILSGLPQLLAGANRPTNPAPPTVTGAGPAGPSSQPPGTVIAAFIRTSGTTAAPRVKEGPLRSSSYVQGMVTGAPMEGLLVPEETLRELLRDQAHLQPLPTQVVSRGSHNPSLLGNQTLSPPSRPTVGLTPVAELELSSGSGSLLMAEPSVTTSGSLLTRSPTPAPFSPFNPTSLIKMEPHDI
In short: as §1

ELK4 = target: T9, ELK4 (Homo sapiens, UniProt P28324-2 1-405); settings: protein: recombinant; tags: N-terminal GST; dsDNA, one strand shown
T9 sequence: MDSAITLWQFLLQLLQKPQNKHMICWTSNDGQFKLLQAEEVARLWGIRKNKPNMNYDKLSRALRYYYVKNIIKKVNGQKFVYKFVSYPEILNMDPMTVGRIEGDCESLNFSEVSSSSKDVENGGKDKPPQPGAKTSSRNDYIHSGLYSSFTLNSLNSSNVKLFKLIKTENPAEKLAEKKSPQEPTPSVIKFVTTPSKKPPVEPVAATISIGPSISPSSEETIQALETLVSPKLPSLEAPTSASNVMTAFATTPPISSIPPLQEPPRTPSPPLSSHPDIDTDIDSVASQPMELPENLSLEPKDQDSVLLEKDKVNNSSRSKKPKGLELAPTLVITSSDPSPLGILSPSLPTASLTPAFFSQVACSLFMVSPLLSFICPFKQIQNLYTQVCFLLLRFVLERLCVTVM
In short: as §1

ETV2 = target: T10, ETV2 (Homo sapiens, UniProt O00321 1-342); settings: protein: recombinant; tags: N-terminal GST; dsDNA, one strand shown
T10 sequence: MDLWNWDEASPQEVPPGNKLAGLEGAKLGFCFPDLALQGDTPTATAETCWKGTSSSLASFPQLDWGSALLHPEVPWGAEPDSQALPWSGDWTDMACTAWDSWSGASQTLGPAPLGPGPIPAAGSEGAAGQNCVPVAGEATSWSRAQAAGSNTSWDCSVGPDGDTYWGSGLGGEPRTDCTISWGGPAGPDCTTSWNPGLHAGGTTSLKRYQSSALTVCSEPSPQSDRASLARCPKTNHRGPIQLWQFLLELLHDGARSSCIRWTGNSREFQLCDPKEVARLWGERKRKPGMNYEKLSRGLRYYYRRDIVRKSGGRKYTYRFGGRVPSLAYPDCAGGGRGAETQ
In short: as §1

ELF3 = target: T11, ELF3 (Homo sapiens, UniProt P78545 1-371); settings: protein: recombinant; tags: N-terminal GST; dsDNA, one strand shown
T11 sequence: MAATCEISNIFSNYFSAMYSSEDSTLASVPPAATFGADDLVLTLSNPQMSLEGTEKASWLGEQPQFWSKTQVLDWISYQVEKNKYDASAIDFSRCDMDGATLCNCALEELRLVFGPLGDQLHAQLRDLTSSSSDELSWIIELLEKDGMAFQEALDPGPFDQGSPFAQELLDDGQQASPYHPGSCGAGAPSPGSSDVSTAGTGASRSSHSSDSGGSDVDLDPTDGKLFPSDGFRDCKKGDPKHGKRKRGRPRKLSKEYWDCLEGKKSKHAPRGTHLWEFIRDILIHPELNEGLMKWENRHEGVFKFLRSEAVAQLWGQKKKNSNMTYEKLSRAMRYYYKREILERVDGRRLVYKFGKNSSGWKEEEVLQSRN
In short: as §1

CRX = CRX (Homo sapiens, UniProt O43186 1-299); settings: protein: recombinant; tags: N-terminal GST; dsDNA, one strand shown
Sequence of CRX (O43186 whole entry): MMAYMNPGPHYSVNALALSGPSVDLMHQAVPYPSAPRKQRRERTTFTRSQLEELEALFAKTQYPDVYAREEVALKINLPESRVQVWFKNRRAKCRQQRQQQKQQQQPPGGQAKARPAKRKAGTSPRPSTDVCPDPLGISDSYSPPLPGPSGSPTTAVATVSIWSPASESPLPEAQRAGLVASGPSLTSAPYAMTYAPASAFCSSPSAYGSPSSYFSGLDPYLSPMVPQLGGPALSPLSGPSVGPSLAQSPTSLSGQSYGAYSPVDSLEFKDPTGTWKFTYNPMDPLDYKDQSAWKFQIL
In short: as §1

ETV1 = ETV1 (Homo sapiens, UniProt P50549 1-477); settings: protein: recombinant; tags: N-terminal GST; dsDNA, one strand shown
Sequence of ETV1 (P50549 whole entry): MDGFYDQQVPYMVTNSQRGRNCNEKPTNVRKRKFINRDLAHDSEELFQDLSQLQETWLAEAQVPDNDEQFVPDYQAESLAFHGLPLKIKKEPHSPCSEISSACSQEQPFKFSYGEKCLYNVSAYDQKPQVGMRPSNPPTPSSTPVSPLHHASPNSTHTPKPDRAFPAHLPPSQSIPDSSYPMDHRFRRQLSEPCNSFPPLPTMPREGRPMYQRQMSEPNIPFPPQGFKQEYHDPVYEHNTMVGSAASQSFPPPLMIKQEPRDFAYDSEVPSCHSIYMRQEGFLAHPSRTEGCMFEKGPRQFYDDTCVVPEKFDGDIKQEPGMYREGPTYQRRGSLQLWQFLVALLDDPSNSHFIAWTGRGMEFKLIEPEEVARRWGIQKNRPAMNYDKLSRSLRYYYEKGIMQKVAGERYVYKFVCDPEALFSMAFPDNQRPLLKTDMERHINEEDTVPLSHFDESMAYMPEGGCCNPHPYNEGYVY
In short: as §1

TTTACA
binding signal (FLI1): 1.18 fold enrichment (6-mer frequency, TF over GST control)
binding signal (ELK1): 1.19 fold enrichment (6-mer frequency, TF over GST control)
binding signal (GABPA): 1.25 fold enrichment (6-mer frequency, TF over GST control)
binding signal (ERG): 1.23 fold enrichment (6-mer frequency, TF over GST control)
binding signal (ELF1): 1.31 fold enrichment (6-mer frequency, TF over GST control)
binding signal (EHF): 1.31 fold enrichment (6-mer frequency, TF over GST control)
binding signal (SPI1): 1.22 fold enrichment (6-mer frequency, TF over GST control)
binding signal (SPIB): 1.24 fold enrichment (6-mer frequency, TF over GST control)
binding signal (ELK3): 1.25 fold enrichment (6-mer frequency, TF over GST control)
binding signal (FEV): 1.2 fold enrichment (6-mer frequency, TF over GST control)
binding signal (ETV5): 1.19 fold enrichment (6-mer frequency, TF over GST control)
binding signal (HSF1): 1.32 fold enrichment (6-mer frequency, TF over GST control)
binding signal (SPIC): 1.19 fold enrichment (6-mer frequency, TF over GST control)
binding signal (ELF4): 1.26 fold enrichment (6-mer frequency, TF over GST control)
binding signal (ELK4): 1.32 fold enrichment (6-mer frequency, TF over GST control)
binding signal (ETV2): 1.26 fold enrichment (6-mer frequency, TF over GST control)
binding signal (ELF3): 1.4 fold enrichment (6-mer frequency, TF over GST control)
binding signal (CRX): 1.55 fold enrichment (6-mer frequency, TF over GST control)
binding signal (ETV1): 1.3 fold enrichment (6-mer frequency, TF over GST control)
